# mTORC1 inh: Acumen qHTS Assay for Inhibitors of the mTORC1 Signaling Pathway in MEF (Tsc2-/-, p53-/-) Cells: Sytravon; Tsc2-/- p53-/- MEF, phospho-rpS6 immunofluorescence/PI, 24 h; Potency, µM (highest dose often 38.3 µM), without a hit: at the top dose activity change, negative = inhibition, most hits filed as inhibitors; 44,000 compounds, 0.78% hits; AID 493208, 2011;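 note: potency is the fitted concentration of half-maximal effect; plate controls were DMSO for no effect and rapamycin for full effect; nearly all actives have a fitted effect of over 50% in size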
#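 Tsc2-/-, p53-/- mouse embryonic fibroblasts (empty-vector line) exposed to compound 24 hrs at 37 C, fixed, immunostained for phospho-rpS6 and counterstained with propidium iodide. Acumen laser scanning gives % positive cells from Alexa 488/PI ratio, thresholded using 7.5 nM rapamycin; PI count gives viability.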
# PMP22 txn: Cell-based coincidence reporter assay to measure PMP22 gene transcription in S16 Pmp22-F2sN cells - Primary screen; S16 Pmp22-F2sN Schwann cells, FLuc/NLuc coincidence luminescence, 24 h; Potency, µM (top dose mostly 57.5 µM), for the others: top-dose activity change, negative = inhibition, most hits filed as inhibitors; 43,000 compounds, 2% hits; AID 1508649, 2021; active = clear falling dose curves in both reporters; inconclusive = both reporters move, but less clearly or upward; inactive = either reporter flat; the % is the NLuc reporter signal; note: potency is the fitted concentration of half-maximal effect; % is set by controls: 0 for no effect and ±100 for the full control effect
#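 Luminescent read-out of sequential FLuc and NLuc signals from a reporter embedded in the Pmp22 3' UTR of S16 Schwann cells, taken after 24 h compound exposure at 37C; compounds reducing both signals score as inhibitors of expression.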
# S16 viability: Cell viability qHTS assay in S16 Pmp22-F2sN cells; S16 Pmp22-F2sN Schwann cells (luciferase reporters placed in the Pmp22 gene) viability, CellTiter-Glo, 24 h; Potency, µM (series often up to 57.5 µM), inactives show at the top dose activity change, negative = cytotoxicity, most hits filed as cytotoxic; 43,000 compounds, 0.48% hits; AID 1508642, 2021; note: potency is the fitted concentration of half-maximal effect; % is set by controls: 0 for no effect and ±100 for the full control effect; nearly all actives have a fitted effect of over 65% in size
#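 CellTiter-Glo counter-screen, qHTS, 1536-well. Cells: S16(c9) Pmp22-F2sN, 500-1,000/well in DMEM + 10% FBS. Cpd 23 nL pin transfer, 24 h, 37C/5% CO2. Read: luminescence, CCD imager.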
# p53null 39C kill: qHTS Screen for Compounds that Selectively Target Cancer Cells with p53 Mutations: Cytotoxicity of p53 Null Cells at the Nonpermissive Temperature; H1299 p53-null (neo) cells, 39C, ATPlite viability, 24 h; Potency, µM (series often up to 46.1 µM), without a hit: at the highest dose activity, negative = cell killing, hits mostly cytotoxic; 55,000 compounds, 0.97% hits; AID 904, 2007;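 note: potency is the fitted concentration of half-maximal effect; 0% = DMSO only and -100% = full killing by 100 µM tamoxifen; nearly all actives have a fitted effect of over 50% in size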
#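 Following overnight plating at 37C (600 cells/well), H1299-neo or H1299-p53A138V cells are dosed up to 46 uM. Incubation lasts 24 hr at 39C before ATP detection.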
# p53null 32C kill: qHTS Screen for Compounds that Selectively Target Cancer Cells with p53 Mutations: Cytotoxicity of p53 Null Cells at the Permissive Temperature; AID 903, 2007; 55,000 compounds, 0.62% hits; H1299-neo p53 null cells, ATP luminescence, 24 h, 32C; Potency, µM (titrated, usually from 46.1 µM), without a hit: at the top dose activity change, negative = cytotoxicity, hits mostly cytotoxic;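 note: potency is the fitted concentration of half-maximal effect; 0% = DMSO only and -100% = full killing by 100 µM tamoxifen; nearly all actives have a fitted effect of over 55% in size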
#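 H1299-neo (p53 null) cells, 600/well, treated 24 h at 32C with compound up to 46 uM; ATPlite luminescence viability, normalized to DMSO and 100 uM tamoxifen; AC50 by Hill fit.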
# OvCa metastasis: Primary qHTS assay for Inhibitors of ovarian cancer metastasis using an organotypic tumor microenvironment (TME) model. SKOV3ip1-GFP adhesion/invasion on 3D omental model, fluorescence. Potency, µM (titrated, usually from 45.8 µM), inactives show at the highest dose activity change, negative = inhibition, usual class: inhibitors. 46,000 compounds, 0.1% hits;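 note: potency is the fitted concentration of half-maximal effect; plate controls were DMSO wells for no effect and tomatine positive control wells for full effect; nearly all actives have a fitted effect of over 65% in size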
#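 A 3D layer of primary human omental fibroblasts, mesothelial cells, fibronectin and collagen I, grown 48 hr, received SKOV3ip1-GFP cells in serum-free medium plus compounds at 0.36-46 umol/L. After 2 hr RT and 16 hr 37 C, fixed adherent GFP cells were counted; normalized to DMSO and tomatine.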
# NLuc saturating: Biochemical NLuc saturation counterscreen for small molecule modulators of PMP22 gene expression - Nano-Glo assay | shares compounds with PMP22 txn | 690 compounds, 4% hits | Potency, µM (series often up to 57.5 µM), for the others: at the top dose activity change, negative = inhibition, actives largely listed as inhibitors | Secreted NLuc enzyme (filtered S16 cell medium), Nano-Glo luminescence; note: potency is the fitted concentration of half-maximal effect; % is set by controls: 0 for no effect and ±100 for the full control effect
# NLuc Km ctr: Biochemical coelenterazine-based NLuc counterscreen for small molecule modulators of PMP22 gene expression - Km assay | shares compounds with PMP22 txn | secreted NLuc enzyme, coelenterazine luminescence, Km conditions | Potency, µM (top dose mostly 57.5 µM), for the others: top-dose activity change, negative = inhibition, hits mostly inhibitors | 690 compounds, 5% hits | AID 1508639, 2021; note: potency is the fitted concentration of half-maximal effect; % is set by controls: 0 for no effect and ±100 for the full control effect
# FLuc counter: Biochemical FLuc counterscreen for small molecule modulators of PMP22 gene expression; shares compounds with PMP22 txn; purified P. pyralis FLuc, luminescence, 10 min; Potency, µM (highest dose often 57.5 µM), for the others: at the highest dose activity, negative = inhibition, most hits filed as inhibitors; 690 tested, under 10 active; AID 1508640, 2021; note: % of control where 0% means no effect
# Target sequence (P08659 whole entry, looked up): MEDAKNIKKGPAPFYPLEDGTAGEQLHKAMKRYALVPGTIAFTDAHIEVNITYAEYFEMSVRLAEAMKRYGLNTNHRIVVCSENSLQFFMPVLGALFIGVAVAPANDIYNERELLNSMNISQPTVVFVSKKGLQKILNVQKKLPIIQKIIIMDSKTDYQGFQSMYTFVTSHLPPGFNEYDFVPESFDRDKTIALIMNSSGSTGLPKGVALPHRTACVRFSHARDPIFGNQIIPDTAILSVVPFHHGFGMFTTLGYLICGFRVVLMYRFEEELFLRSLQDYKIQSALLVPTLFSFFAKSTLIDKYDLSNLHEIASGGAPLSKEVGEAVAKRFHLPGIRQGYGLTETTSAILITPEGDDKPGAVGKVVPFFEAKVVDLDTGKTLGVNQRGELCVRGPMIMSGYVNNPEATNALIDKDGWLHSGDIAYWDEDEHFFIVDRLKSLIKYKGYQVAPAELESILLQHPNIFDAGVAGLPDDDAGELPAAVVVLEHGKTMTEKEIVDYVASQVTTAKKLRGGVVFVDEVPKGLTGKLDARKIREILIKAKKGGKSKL
# S16 viab conf: Cell viability qHTS assay in S16 Pmp22-F2sN cells - Confirmatory screen; S16 Schwann cells viability, CellTiter-Glo ATP luminescence, 24 h; 690 compounds, 7% hits; Potency, µM (highest dose often 57.5 µM), inactives show at the top dose activity change, negative = viability loss, hits mostly cytotoxic; AID 1508641, 2021; shares compounds with PMP22 txn; note: potency is the fitted concentration of half-maximal effect; % is set by controls: 0 for no effect and ±100 for the full control effect
# PMP22 txn conf: Cell-based coincidence reporter assay to measure PMP22 gene transcription in S16 Pmp22-F2sN cells - Confirmatory screen; shares compounds with PMP22 txn; S16 Schwann cells Pmp22-F2sN, dual luciferase, 24 h; Potency, µM (doses to about 57.5 µM), for the others: at the highest dose activity change, negative = inhibition, most hits filed as inhibitors; 690 compounds, 22% hits; AID 1508646, 2021; active = clear falling dose curves in both reporters; inconclusive = both reporters move, but less clearly or upward; inactive = either reporter flat; the % is the FLuc reporter signal; note: potency is the fitted concentration of half-maximal effect
# PMP22 prot conf: Cell-based HiBiT reporter assay to measure PMP22 protein expression in S16 Pmp22-HiBiT cells - Confirmatory screen. shares compounds with PMP22 txn. S16 Schwann cells Pmp22-HiBiT, luminescence, 48 h. Potency, µM (highest dose often 27.9 µM), without a hit: at the top dose activity change, negative = inhibition, actives largely listed as inhibitors. 95 tested, under 10 active
# Target sequence (P25094 whole entry, looked up): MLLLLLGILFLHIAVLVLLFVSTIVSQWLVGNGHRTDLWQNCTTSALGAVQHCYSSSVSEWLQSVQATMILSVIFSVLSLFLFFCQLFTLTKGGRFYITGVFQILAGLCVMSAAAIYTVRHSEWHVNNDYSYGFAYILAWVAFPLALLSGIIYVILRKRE
# The depositor's hits bear a star; i = inactive; ? = inconclusive; / = not tested or not shown. A selection: hits, their analogues and other compounds. The true share with any hit is near 3%. Unless noted, calls come from the whole dose curve; as a rule, active = well fitted curve in the direction sought with a large enough effect; inconclusive = small, poorly fitted or top-dose-only effect, or another doubt; inactive = no such curve, though single readings can be large; an effect the other way counts as inactive or inconclusive.
SMILES,mTORC1 inh,PMP22 txn,S16 viability,p53null 39C kill,p53null 32C kill,OvCa metastasis,NLuc saturating,NLuc Km ctr,FLuc counter,S16 viab conf,PMP22 txn conf,others
COC(=O)CS(=O)(=O)c1nc2ccccc2nc1N1CCCCC1,?,11.3µM*,?,32.4%,12.7%,3.7%,?,?,-10.0%,29.2%,9.93µM*,PMP22 prot conf=?
CC(C)c1ccc(OCC(=O)Nc2cc(-c3nc4ncccc4o3)ccc2Cl)cc1,-0.4%,12.6µM*,21.0%,-10.9%,-2.4%,i,-4.9%,4.5%,-8.6%,3.4%,?,
CCc1ccc(NCc2cc3cc(OC)c(OC)cc3n(CC(=O)Nc3cc(C)ccc3C)c2=O)cc1,1.8%,11.3µM*,8.4%,-15.2%,6.8%,i,-10.7%,8.7%,-1.1%,-10.0%,?,
Cn1c(=O)c2c(nc(NCc3ccccc3)n2Cc2ccc(Cl)c(Cl)c2)n(C)c1=O,-12.0%,13.5µM*,-24.4%,-15.4%,?,-3.0%,-9.4%,?,-2.0%,-25.2%,?,
CCOc1ccc(S(=O)(=O)Nc2nc3ccccc3nc2Nc2ccc(OC)cc2)cc1,5.6%,-10.0%,-0.7%,15.1%,8.9%,-3.9%,/,/,/,/,/,
CCc1ccc(S(=O)(=O)c2cn(Cc3ccc(OC)cc3)c3cc(OC)c(OC)cc3c2=O)cc1,0.9%,-22.6%,-16.5%,-11.7%,18.2%,8.6%,/,/,/,/,/,
CC1=Nc2cc(C(=O)NC3CCC(C)CC3)ccc2Sc2c(C)ccc(C)c21 (stereo not given),-10.5%,-115.6%,3.9%,?,26.7%,8.3%,/,/,/,/,/,
COc1ccc(-c2c(C)nn3c(N4CCN(c5cc(Cl)ccc5C)CC4)cc(C)nc23)cc1OC,-18.4%,15µM*,12.7%,3.8%,-2.9%,i,-15.6%,?,2.5%,0.8%,-36.9%,
CNC(=O)c1cc(Oc2ccc(NC(=O)Nc3ccc(Cl)c(C(F)(F)F)c3)c(F)c2)ccn1,/,/,/,/,/,-25.9%,/,/,/,/,/,
Cc1cc(Nc2ccc(F)cc2)nc(-n2nc(C)cc2C)n1,-0.5%,?,?,-7.1%,-12.0%,0.3%,?,-12.2%,-8.5%,?,16.5µM*,
COc1ccccc1-c1c(C)nn2c(N3CCN(c4ccc(Cl)cc4)CC3)cc(C)nc12,4.9%,-23.4%,-2.8%,24.0%,2.6%,3.8%,/,/,/,/,/,
Cc1ccccc1OC(=O)c1cc(-c2ccc3c(c2)OCCO3)on1,2.4%,2.7%,-1.0%,?,?,5.4%,/,/,/,/,/,
CCc1nnc(NC(=O)c2nc(SCc3ccccc3F)ncc2Cl)s1,2.0%,-24.3%,5.7%,-11.8%,0.7%,4.4%,/,/,/,/,/,
O=C(CCS(=O)(=O)c1cc(Br)cc2c1N(C(=O)C1CC1)CC2)N1CCN(c2ccc(F)cc2)CC1,-12.0%,?,-25.0%,-8.5%,8.0%,16.3%,/,/,/,/,/,
Cc1ccccc1Cn1nnc2c(=O)[nH]c(C3CCN(C(=O)c4ccc(F)cc4)CC3)nc21,1.1%,10.1µM*,-14.3%,17.7%,10.2%,9.8%,?,-11.3%,6.3%,-10.8%,-45.0%,
Cc1cccc(CCn2c(=O)c3ccccc3n(CC(=O)Nc3ccccc3F)c2=O)c1,-18.7%,16µM*,24.7%,9.0%,-14.6%,i,-1.6%,4.0%,2.5%,-8.0%,-21.7%,
COc1ccc(NC(=O)Cn2c(=O)n(CCC(=O)NCc3ccccc3OC)c(=O)c3ccccc32)cc1Cl,-4.8%,15µM*,8.3%,20.1%,4.9%,i,-5.1%,3.4%,6.2%,-18.8%,12.9µM*,PMP22 prot conf=?
CCOC(CN1C(=O)[C@](CC(=O)Nc2ccc(C)cc2)(NC(=O)Nc2ccc(C)cc2)c2ccccc21)OCC,/,/,/,/,/,-1.2%,/,/,/,/,/,
COc1ccccc1Nc1c2c(nc3ccc(NC(=O)/C=C/c4cccc(OC)c4OC)cc13)CCCC2,4.14µM*,10.6µM*,25.1µM*,?,-9.9%,-14.3%,-5.7%,3.6%,2.3%,?,7.74µM*,PMP22 prot conf=38.4%

# Compound activity from PubChem BioAssay.
